From PubChem BioAssay (NCATS)
Results filed as inconclusive are left out. Active and inactive are the calls of the source. Unless noted, calls come from the whole dose curve.

Experiments:
[1] = Cell Viability - BJ (AID 421); conditions: BJ fibroblast viability, qHTS;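 note: cells exposed to compound for 40 hours at 37 °C before readout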
In short: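 Quantitative HTS: ATP depletion in BJ cells after 40 hr compound exposure in complete culture medium, detected with CellTiter-Glo; AC50 from standard Hill fits.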

[2] = Cell Viability - HepG2 (AID 433); conditions: qHTS;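 note: potency for ATP loss meaning cytotoxicity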
In short: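 ATP luminescence (CellTiter-Glo) after 40 h compound exposure, 37 °C, HepG2, 1500 cells/well, complete medium. Normalized: DMSO = basal, 100 uM tamoxifen = 100% inhibition. AC50 via standard Hill equation.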

[3] = Cell Viability - MRC5 (AID 434); conditions: MRC5 lung fibroblast viability, qHTS;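 note: potency reflects cytotoxicity seen as loss of intracellular ATP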
In short: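 MRC5 normal human lung fibroblasts, 1500 cells/well, exposed to compound for 40 hr at 37 C. Cellular ATP was read by CellTiter-Glo luminescence; data normalized to DMSO and 100 uM tamoxifen, with AC50 from Hill fits.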

[4] = Cell Viability - SK-N-SH (AID 435); conditions: SK-N-SH neuroblastoma cell viability qHTS
In short: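 CellTiter-Glo ATP luminescence, 20 min RT read; cells pre-plated 5 hr, compound 40 hr at 37 °C, 1500 cells/well, complete medium. Normalized DMSO = 0, 100 uM tamoxifen = 100% inhibition; Hill-fit AC50.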

[5] = molecular target: Glucocorticoid receptor (Homo sapiens) (UniProt P04150); experiment: GR-GFP Redistribution (AID 450;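 active = compounds whose dose series gives a full or clear partial fitted curve of increased nuclear translocation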); conditions: U2OS GR-GFP nuclear translocation, laser cytometry, 2 h

Measured: Potency
Potency is the fitted concentration of half-maximal effect.

Sequence of Glucocorticoid receptor (Homo sapiens) (P04150 whole entry, looked up): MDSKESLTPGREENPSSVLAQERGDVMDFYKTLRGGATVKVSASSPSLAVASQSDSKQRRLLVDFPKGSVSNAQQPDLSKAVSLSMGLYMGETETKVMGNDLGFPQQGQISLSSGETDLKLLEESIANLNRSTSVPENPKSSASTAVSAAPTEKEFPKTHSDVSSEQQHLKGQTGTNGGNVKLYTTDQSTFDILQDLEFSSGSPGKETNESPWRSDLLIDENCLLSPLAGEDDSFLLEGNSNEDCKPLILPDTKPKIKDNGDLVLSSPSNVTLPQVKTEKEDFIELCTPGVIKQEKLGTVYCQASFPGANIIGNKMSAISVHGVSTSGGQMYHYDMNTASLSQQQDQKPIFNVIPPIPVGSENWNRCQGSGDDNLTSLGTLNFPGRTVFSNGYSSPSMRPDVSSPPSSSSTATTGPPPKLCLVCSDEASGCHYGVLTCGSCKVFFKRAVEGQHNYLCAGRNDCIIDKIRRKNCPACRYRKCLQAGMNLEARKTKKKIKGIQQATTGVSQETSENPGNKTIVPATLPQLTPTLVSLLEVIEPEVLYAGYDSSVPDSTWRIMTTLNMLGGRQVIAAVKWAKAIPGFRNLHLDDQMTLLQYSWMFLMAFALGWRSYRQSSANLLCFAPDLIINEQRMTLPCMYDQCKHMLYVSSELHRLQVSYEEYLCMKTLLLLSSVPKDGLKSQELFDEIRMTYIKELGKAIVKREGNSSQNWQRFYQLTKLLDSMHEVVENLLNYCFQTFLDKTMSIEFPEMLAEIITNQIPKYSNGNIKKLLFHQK

Cc1cc(C(C)(C)C)c(O)c(C(C)(C)C)c1
inactive: [1] > 92 µM | [2] > 92 µM | [3] > 92 µM | [4] > 92 µM

COc1cc(C=O)ccc1O
inactive: [1] > 92 µM | [2] > 92 µM | [3] > 92 µM | [4] > 92 µM

Cc1ccc(O)cc1
inactive: [1] > 92 µM | [2] > 92 µM | [3] > 92 µM | [4] > 92 µM

O=C(NO)c1ccccc1
inactive: [1] > 92 µM | [2] > 92 µM | [3] > 92 µM | [4] > 92 µM

Nc1cccc2c(N)cccc12
inactive: [1] > 92 µM | [2] > 92 µM | [3] > 92 µM | [4] > 92 µM

CC(C)(C)c1ccc(O)c(O)c1
active: [4] 54.4 µM
inactive: [1] > 92 µM | [2] > 92 µM | [3] > 92 µM

Clc1ccc2c(c1)N=C(N1CCNCC1)c1ccccc1N2
inactive: [5] > 46 µM

CCCCCCCCCCCCCCCC[n+]1ccccc1
active: [1] 55.8 µM | [2] 32.8 µM | [3] 29.8 µM | [4] 28.7 µM

c1ccc2occc2c1
inactive: [1] > 92 µM | [2] > 92 µM | [3] > 92 µM | [4] > 92 µM

Brc1ccccc1-c1ccccc1
inactive: [1] > 92 µM | [2] > 92 µM | [3] > 92 µM | [4] > 92 µM

O=C(Oc1ccccc1)c1ccccc1O
inactive: [1] > 92 µM | [2] > 92 µM | [3] > 92 µM | [4] > 92 µM
